# In PubChem BioAssay (EPA / NIEHS):
# Results filed as inconclusive are left out. Activity calls are given as the source filed them. How the source made its calls, unless noted: active means hit-call score of the fitted dose curve at least 0.9, where 1 is the maximum; inconclusive means response in the unintended direction; inactive means score below 0.9.
# Target: human RAR-related Orphan Receptor beta (RORb), RORB (gene 6096) (UniProt Q92753)
# Assay: ATG_RORb_TRANS: Attagene TRANS-FACTORIAL HepG2 Assay for human RAR-related Orphan Receptor beta (RORb) (AID 2283010)
# Details: not given
# Procedure, shortened: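 HepG2, transient MRTU transfection (GAL4-UAS reporters, exogenous NR-Gal4 chimeras); 24 h compound exposure; total RNA → RT-PCR → 6-FAM primer extension → HpaI digest → CE fluorescence. Positive direction vs DMSO baseline.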
# Sequence of human RAR-related Orphan Receptor beta (RORb), RORB (gene 6096) (Q92753 whole entry, looked up): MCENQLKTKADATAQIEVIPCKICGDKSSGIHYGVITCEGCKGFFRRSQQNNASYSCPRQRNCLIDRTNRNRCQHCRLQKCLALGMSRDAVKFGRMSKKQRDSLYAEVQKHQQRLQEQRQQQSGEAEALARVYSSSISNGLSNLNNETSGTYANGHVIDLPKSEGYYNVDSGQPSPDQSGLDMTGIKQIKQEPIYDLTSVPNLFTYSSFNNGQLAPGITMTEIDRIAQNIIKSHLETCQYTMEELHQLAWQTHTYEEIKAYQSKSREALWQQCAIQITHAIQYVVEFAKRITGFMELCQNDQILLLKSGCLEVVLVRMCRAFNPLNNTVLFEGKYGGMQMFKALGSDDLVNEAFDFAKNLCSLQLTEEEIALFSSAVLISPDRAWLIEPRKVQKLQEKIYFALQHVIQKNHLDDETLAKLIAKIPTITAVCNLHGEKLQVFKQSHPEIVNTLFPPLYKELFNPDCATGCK
# Sequence of E-selectin (Homo sapiens) (P16581 whole entry, looked up): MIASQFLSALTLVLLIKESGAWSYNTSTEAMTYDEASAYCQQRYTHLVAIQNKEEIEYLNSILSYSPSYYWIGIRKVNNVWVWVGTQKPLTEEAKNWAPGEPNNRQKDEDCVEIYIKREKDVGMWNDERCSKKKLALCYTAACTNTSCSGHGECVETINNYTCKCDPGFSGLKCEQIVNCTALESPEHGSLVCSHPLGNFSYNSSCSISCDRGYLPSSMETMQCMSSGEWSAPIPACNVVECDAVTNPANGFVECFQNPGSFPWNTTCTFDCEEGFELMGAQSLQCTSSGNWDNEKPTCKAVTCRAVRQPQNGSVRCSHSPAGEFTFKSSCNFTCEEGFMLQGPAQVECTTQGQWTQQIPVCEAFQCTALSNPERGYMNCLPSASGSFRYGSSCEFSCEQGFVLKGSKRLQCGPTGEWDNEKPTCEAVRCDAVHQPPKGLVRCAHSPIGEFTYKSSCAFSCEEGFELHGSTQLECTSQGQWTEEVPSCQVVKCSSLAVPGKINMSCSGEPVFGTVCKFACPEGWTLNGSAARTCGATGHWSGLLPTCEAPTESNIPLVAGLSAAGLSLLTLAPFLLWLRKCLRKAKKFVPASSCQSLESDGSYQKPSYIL
row,Compound,outcome
1,Cc1ccc(C)c(O)c1,inactive
2,CCCCC(CC)COC(=O)CCCCCCCCC(=O)OCC(CC)CCCC (configuration not stated),inactive
3,Cc1ccc(N)cc1O,inactive
4,Cn1cnc([N+](=O)[O-])c1Sc1ncnc2nc[nH]c12,inactive
5,CCOC(=O)COc1ccc2c(c1)CC(NCC(O)c1cccc(Cl)c1)CC2 (configuration not stated),inactive
6,O=c1n(CC2CO2)c(=O)n(CC2CO2)c(=O)n1CC1CO1 (configuration not stated),inactive
7,NC(=O)NO,inactive

# Target: human RAR-related Orphan Receptor gamma (RORg), RORC (gene 6097) (UniProt P51449)
# Assay: ATG_RORg_TRANS: Attagene TRANS-FACTORIAL HepG2 Assay for human RAR-related Orphan Receptor gamma (RORg) (AID 2283011)
# Details: not given
# Procedure, shortened: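 HepG2 cells transiently transfected with GAL4-UAS reporter units and chimeric RORg-Gal4 construct; after 24 h chemical exposure, reporter mRNA measured by RT-PCR with fluorescent capillary electrophoresis, gain of signal fitted against DMSO.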
# Sequence of human RAR-related Orphan Receptor gamma (RORg), RORC (gene 6097) (P51449 whole entry, looked up): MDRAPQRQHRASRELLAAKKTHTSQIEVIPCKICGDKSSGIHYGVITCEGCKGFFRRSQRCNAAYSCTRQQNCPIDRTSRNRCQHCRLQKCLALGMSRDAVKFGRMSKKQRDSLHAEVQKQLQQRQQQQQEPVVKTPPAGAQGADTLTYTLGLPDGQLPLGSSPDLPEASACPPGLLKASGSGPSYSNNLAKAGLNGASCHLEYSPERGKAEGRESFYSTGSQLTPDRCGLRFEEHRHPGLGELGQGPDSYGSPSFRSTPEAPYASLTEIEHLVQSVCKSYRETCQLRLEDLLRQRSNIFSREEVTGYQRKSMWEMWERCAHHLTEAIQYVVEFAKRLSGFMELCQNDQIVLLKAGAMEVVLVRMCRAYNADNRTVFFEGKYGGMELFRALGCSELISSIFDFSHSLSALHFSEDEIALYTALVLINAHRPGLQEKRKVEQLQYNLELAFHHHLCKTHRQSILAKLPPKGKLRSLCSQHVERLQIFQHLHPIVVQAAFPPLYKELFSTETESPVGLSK
row,Compound,outcome
1,CC[C@H]1CC[C@H](NCc2cc3c(cc2OC)[C@H]2C[C@H]2C(=O)N3C)[C@H](c2ccccc2)N1,inactive
2,Cc1c(-c2cccnc2)c2ccccc2n1CCCCC(=O)O,inactive
3,CCCCC(CC)COC(=O)CCCCCCCCC(=O)OCC(CC)CCCC (configuration not stated),inactive
4,Cc1ccc(N)cc1O,inactive
5,CCC(C)(C)C(=O)O[C@H]1C[C@@H](C)C=C2C=C[C@H](C)[C@H](CC[C@@H]3C[C@@H](O)CC(=O)O3)[C@H]21,inactive
6,CCCCCCCCCCCCCCCO,inactive
7,CC(O)CN(CCN(CC(C)O)CC(C)O)CC(C)O (configuration not stated),inactive
8,Clc1nc(Cl)c(Cl)c(Cl)c1Cl,inactive
9,O=C1CCCCCN1,inactive
10,CCNc1ccccc1,inactive
11,COc1ccc2sc(C(=O)Nc3nnn[nH]3)c(OC(C)C)c2c1,inactive
12,CCOC(=O)COc1ccc2c(c1)CC(NCC(O)c1cccc(Cl)c1)CC2 (configuration not stated),inactive
13,CNS(=O)(=O)c1cc(C(=O)N2CCC(CCN3C4CCC3CC(n3c(C)nc5ccccc53)C4)(c3cccc(F)c3)CC2)c(Cl)cc1F (configuration not stated),inactive
14,NC(=O)NO,inactive

# Target: Retinoic acid receptor RXR-alpha (Homo sapiens) (UniProt P19793)
# Assay: ATG_RXRa_TRANS: Attagene TRANS-FACTORIAL HepG2 Assay for human Retinoid X Receptor alpha (RXRa) (AID 2283012)
# Details: not given
# Procedure, shortened: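 Read-out: fluorescent reporter-transcript fragments quantified by capillary electrophoresis after RT-PCR. Transiently transfected HepG2 cells carrying GAL4-UAS reporters and NR-GAL4 chimeras were exposed to chemical for 24 h; activity scored as increase over DMSO.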
# Sequence of Retinoic acid receptor RXR-alpha (Homo sapiens) (P19793 whole entry, looked up): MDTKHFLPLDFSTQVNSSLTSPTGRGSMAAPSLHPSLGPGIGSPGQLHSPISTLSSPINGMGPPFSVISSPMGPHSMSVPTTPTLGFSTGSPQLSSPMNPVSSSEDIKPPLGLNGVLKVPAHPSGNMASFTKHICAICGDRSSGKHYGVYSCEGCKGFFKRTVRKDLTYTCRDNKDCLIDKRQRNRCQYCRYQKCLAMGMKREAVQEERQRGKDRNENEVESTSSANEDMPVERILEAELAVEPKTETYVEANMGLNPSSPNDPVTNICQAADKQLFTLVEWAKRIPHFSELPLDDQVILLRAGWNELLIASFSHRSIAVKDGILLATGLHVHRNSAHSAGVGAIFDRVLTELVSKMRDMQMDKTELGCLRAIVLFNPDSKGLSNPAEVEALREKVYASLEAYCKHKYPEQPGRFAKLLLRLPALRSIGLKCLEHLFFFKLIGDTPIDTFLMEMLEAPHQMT
row,Compound,outcome
1,CC[C@H]1CC[C@H](NCc2cc3c(cc2OC)[C@H]2C[C@H]2C(=O)N3C)[C@H](c2ccccc2)N1,inactive
2,Oc1ccc2c(c1)-c1ccccc1C2,inactive
3,CCCCC(CC)COC(=O)CCCCCCCCC(=O)OCC(CC)CCCC (configuration not stated),inactive
4,Cc1ccc(S(=O)(=O)O)cc1C,inactive
5,CCC(C)(C)C(=O)O[C@H]1C[C@@H](C)C=C2C=C[C@H](C)[C@H](CC[C@@H]3C[C@@H](O)CC(=O)O3)[C@H]21,inactive
6,CC(C)c1cccc(C(C)C)c1N1C(=O)c2ccc(O)cc2C1=O,inactive
7,CCCCCCCCCCCCCCCO,inactive
8,Cn1cnc([N+](=O)[O-])c1Sc1ncnc2nc[nH]c12,inactive
9,CC(O)CN(CCN(CC(C)O)CC(C)O)CC(C)O (configuration not stated),inactive
10,CNCc1ccc(NC(=O)c2c[nH]c3c2C(=O)CCC3)cc1,inactive
11,O=C1CCCCCN1,inactive
12,COc1ccc(-n2nc(C(F)F)cc2-c2ccc(S(C)=O)cc2)cc1 (configuration not stated),inactive
13,Cc1[nH]cnc1C[C@H]1CCc2c(C)c3ccccc3n2C1=O,inactive
14,O=C(O)c1cccc(N(Cc2cccnc2)c2ccc(OC(F)F)c(OC(F)F)c2)c1,inactive
15,COc1ccc2sc(C(=O)Nc3nnn[nH]3)c(OC(C)C)c2c1,inactive
16,COC(=O)c1ccccc1O,inactive
17,CN(C)c1ccc(Cc2ccc(N(C)C)cc2)cc1,inactive

# Target: human Retinoid X Receptor beta (RXRb), RXRB (gene 6257) (UniProt P28702)
# Assay: ATG_RXRb_TRANS: Attagene TRANS-FACTORIAL HepG2 Assay for human Retinoid X Receptor beta (RXRb) (AID 2283013)
# Details: not given
# Procedure, shortened: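 Read-out: reporter mRNA induction via RT-PCR plus capillary electrophoresis fluorescence, analysed as signal increase relative to DMSO. Cells were human HepG2, transiently transfected with GAL4-UAS reporter constructs and chimeric receptor-Gal4 fusions, dosed for 24 h.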
# Sequence of human Retinoid X Receptor beta (RXRb), RXRB (gene 6257) (P28702 whole entry, looked up): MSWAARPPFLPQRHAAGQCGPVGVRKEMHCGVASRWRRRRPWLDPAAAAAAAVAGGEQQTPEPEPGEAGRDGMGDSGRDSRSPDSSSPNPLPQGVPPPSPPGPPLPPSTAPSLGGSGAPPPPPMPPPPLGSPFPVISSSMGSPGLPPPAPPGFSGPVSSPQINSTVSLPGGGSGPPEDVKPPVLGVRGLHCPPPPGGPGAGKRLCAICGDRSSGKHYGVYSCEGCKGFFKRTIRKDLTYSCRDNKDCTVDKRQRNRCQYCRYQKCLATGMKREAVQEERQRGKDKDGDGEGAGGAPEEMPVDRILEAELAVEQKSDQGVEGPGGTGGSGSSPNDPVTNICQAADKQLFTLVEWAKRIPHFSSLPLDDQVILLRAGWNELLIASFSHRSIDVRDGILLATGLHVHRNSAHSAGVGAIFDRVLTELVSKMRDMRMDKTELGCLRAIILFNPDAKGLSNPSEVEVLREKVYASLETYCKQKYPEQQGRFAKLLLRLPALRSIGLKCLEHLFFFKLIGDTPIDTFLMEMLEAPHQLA
row,Compound,outcome
1,CC(C)c1cccc(C(C)C)c1N1C(=O)c2ccc(O)cc2C1=O,inactive
2,Cn1cnc([N+](=O)[O-])c1Sc1ncnc2nc[nH]c12,inactive
3,CC(O)CN(CCN(CC(C)O)CC(C)O)CC(C)O (configuration not stated),inactive
4,CCNc1ccccc1,inactive
5,CNS(=O)(=O)c1cc(C(=O)N2CCC(CCN3C4CCC3CC(n3c(C)nc5ccccc53)C4)(c3cccc(F)c3)CC2)c(Cl)cc1F (configuration not stated),inactive

# Target: human Thyroid Receptor alpha (THRa1), THRA (gene 7067) (UniProt P10827)
# Assay: ATG_THRa1_TRANS: Attagene TRANS-FACTORIAL HepG2 Assay for human Thyroid Receptor alpha (THRa1) (AID 2283014)
# Details: not given
# Procedure, shortened: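 HepG2 cells transiently transfected with chimeric NR-Gal4 and GAL4-UAS reporter units, dosed 24 h. Reporter mRNA quantified by RT-PCR, fluorescent labeling, HpaI digestion and capillary electrophoresis; gain-of-signal fit versus DMSO.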
# Sequence of human Thyroid Receptor alpha (THRa1), THRA (gene 7067) (P10827 whole entry, looked up): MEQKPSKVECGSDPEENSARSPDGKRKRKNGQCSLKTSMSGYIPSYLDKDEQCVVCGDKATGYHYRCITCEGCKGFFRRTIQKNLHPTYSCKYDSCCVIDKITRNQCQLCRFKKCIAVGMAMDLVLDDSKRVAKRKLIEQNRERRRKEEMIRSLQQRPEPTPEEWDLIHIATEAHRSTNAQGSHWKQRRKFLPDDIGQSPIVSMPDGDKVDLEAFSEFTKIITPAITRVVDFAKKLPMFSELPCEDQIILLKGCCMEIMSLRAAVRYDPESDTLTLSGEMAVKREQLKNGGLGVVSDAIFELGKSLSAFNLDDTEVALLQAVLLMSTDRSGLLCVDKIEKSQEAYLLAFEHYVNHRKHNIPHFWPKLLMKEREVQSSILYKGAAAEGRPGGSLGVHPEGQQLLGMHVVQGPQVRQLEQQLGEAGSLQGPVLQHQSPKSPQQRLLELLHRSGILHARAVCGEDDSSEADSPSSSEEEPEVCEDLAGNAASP
Compound,outcome,AC50
Oc1ccc2c(c1)-c1ccccc1C2,inactive,–
C[C@](N)(Cc1ccc(O)c(O)c1)C(=O)O,inactive,–
Cn1cnc([N+](=O)[O-])c1Sc1ncnc2nc[nH]c12,–,27.2 µM (active)
CNCc1ccc(NC(=O)c2c[nH]c3c2C(=O)CCC3)cc1,inactive,–
Cc1[nH]cnc1C[C@H]1CCc2c(C)c3ccccc3n2C1=O,inactive,–
CCNc1ccccc1,inactive,–
CCOC(=O)COc1ccc2c(c1)CC(NCC(O)c1cccc(Cl)c1)CC2 (configuration not stated),inactive,–
CNS(=O)(=O)c1cc(C(=O)N2CCC(CCN3C4CCC3CC(n3c(C)nc5ccccc53)C4)(c3cccc(F)c3)CC2)c(Cl)cc1F (configuration not stated),inactive,–
O=c1n(CC2CO2)c(=O)n(CC2CO2)c(=O)n1CC1CO1 (configuration not stated),inactive,–
CN(C)c1ccc(Cc2ccc(N(C)C)cc2)cc1,inactive,–

# Read-out: E-selectin (Homo sapiens) (UniProt P16581)
# Assay: BSK_3C_Eselectin: BioMAP Diversity Plus: 3C Assay for Eselectin Biomarker Activity (AID 2283015; active means hit-call score of the fitted dose curve at least 0.9, where 1 is the maximum; inactive means score below 0.9;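 on outcome: cell surface E-selectin protein quantified by ELISA 24 h after dosing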)
# Details: primary human endothelial cells (HUVEC); actives raise or lower the signal
# Procedure, shortened: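 Primary human umbilical vein endothelial cells (3C system), read 24 h after compound addition; E-selectin measured by ELISA. Bidirectional curve fitting against DMSO baseline; cytotoxicity by parallel SRB total-protein staining.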
Compound,outcome,AC50
CC[C@H]1CC[C@H](NCc2cc3c(cc2OC)[C@H]2C[C@H]2C(=O)N3C)[C@H](c2ccccc2)N1,inactive,–
Oc1ccc2c(c1)-c1ccccc1C2,inactive,–
Cc1c(-c2cccnc2)c2ccccc2n1CCCCC(=O)O,inactive,–
Cc1ccc(C)c(O)c1,inactive,–
CCCCC(CC)COC(=O)CCCCCCCCC(=O)OCC(CC)CCCC (configuration not stated),inactive,–
Cc1ccc(S(=O)(=O)O)cc1C,inactive,–
Cc1ccc(N)cc1O,inactive,–
CCC(C)(C)C(=O)O[C@H]1C[C@@H](C)C=C2C=C[C@H](C)[C@H](CC[C@@H]3C[C@@H](O)CC(=O)O3)[C@H]21,–,30.2 µM (active)
C[C@](N)(Cc1ccc(O)c(O)c1)C(=O)O,inactive,–
CC(C)c1cccc(C(C)C)c1N1C(=O)c2ccc(O)cc2C1=O,–,36.5 µM (active)
CCCCCCCCCCCCCCCO,–,26.9 µM (active)
Cn1cnc([N+](=O)[O-])c1Sc1ncnc2nc[nH]c12,inactive,–
CC(O)CN(CCN(CC(C)O)CC(C)O)CC(C)O (configuration not stated),inactive,–
CNCc1ccc(NC(=O)c2c[nH]c3c2C(=O)CCC3)cc1,inactive,–
Clc1nc(Cl)c(Cl)c(Cl)c1Cl,inactive,–
CCn1nc(Cc2ccccc2)cc1C1CCN(C[C@H]2C[C@H](N(C)[C@@H](C(=O)O)C(C)C)C[C@@H]2c2cccc(F)c2)CC1,inactive,–
O=C1CCCCCN1,inactive,–
COc1ccc(-n2nc(C(F)F)cc2-c2ccc(S(C)=O)cc2)cc1 (configuration not stated),inactive,–
Cc1[nH]cnc1C[C@H]1CCc2c(C)c3ccccc3n2C1=O,inactive,–
O=C(O)c1cccc(N(Cc2cccnc2)c2ccc(OC(F)F)c(OC(F)F)c2)c1,inactive,–
Fc1ccccc1[C@@H](F)COC1CCC(Nc2ncnc3[nH]ncc23)CC1 (some centres not stated),inactive,–
CCNc1ccccc1,inactive,–
COc1ccc2sc(C(=O)Nc3nnn[nH]3)c(OC(C)C)c2c1,–,19.9 µM (active)
CCOC(=O)COc1ccc2c(c1)CC(NCC(O)c1cccc(Cl)c1)CC2 (configuration not stated),–,31.4 µM (active)
COC(=O)c1ccccc1O,inactive,–
CNS(=O)(=O)c1cc(C(=O)N2CCC(CCN3C4CCC3CC(n3c(C)nc5ccccc53)C4)(c3cccc(F)c3)CC2)c(Cl)cc1F (configuration not stated),inactive,–
O=c1n(CC2CO2)c(=O)n(CC2CO2)c(=O)n1CC1CO1 (configuration not stated),–,16.1 µM (active)
NC(=O)NO,inactive,–
CN(C)c1ccc(Cc2ccc(N(C)C)cc2)cc1,inactive,–
